# Test results published in the supplement of paper PMC6555819.
# Assays:
# Test in all cases: PBM binding z-score (relative to random genomic background probes); higher = stronger binding; sequences stand for … in GC…GCGATTGACAGCGTAGAATGAAGG
# [1] = system: FXR:RXRa (NR concentration 270 nM, RXRa partner concentration 90 nM)
# In short: (§1)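 Antibodies against each partner of ligand-free nuclear receptor dimers (one per run) detected binding on custom Agilent 4×180K protein-binding microarrays after 1 h incubation. The double-stranded probes had 34-nt variable regions carrying direct-repeat seeds, single-nucleotide variants, half-site ablations and random human genomic background sequences. Binding z-scores, from regression-normalized fluorescence, use the random background probes as reference.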
# [2] = system: LXRa:RXRa (NR concentration 270 nM, RXRa partner concentration 90 nM)
# In short: as §1
# [3] = system: LXRa homodimer (NR concentration 270 nM)
# In short: as §1
# [4] = system: LXRb:RXRa (NR concentration 270 nM, RXRa partner concentration 90 nM)
# In short: as §1
# [5] = system: LXRb homodimer (NR concentration 270 nM)
# In short: as §1
# [6] = system: PPARa:RXRa (NR concentration 270 nM, RXRa partner concentration 90 nM)
# In short: as §1
# [7] = system: PPARg:RXRa (NR concentration 180 nM, RXRa partner concentration 90 nM)
# In short: as §1
# [8] = system: PPARg:RXRa 270nM:90nM, anti-RXR (NR concentration 270 nM, RXRa partner concentration 90 nM)
# In short: as §1
# [9] = system: PPARg:RXRa 30nM:10nM, anti-RXR (NR concentration 30 nM, RXRa partner concentration 10 nM)
# In short: as §1
# [10] = system: PPARg:RXRa 90nM:30nM, anti-RXR (NR concentration 90 nM, RXRa partner concentration 30 nM)
# In short: as §1
Sequence,PBM binding z-score [1],PBM binding z-score [2],PBM binding z-score [3],PBM binding z-score [4],PBM binding z-score [5],PBM binding z-score [6],PBM binding z-score [7],PBM binding z-score [8],PBM binding z-score [9],PBM binding z-score [10]
GCAGACAGTTGAAACGCAGGTAACTCAGGGTGGC,-0.0356,-0.382,-0.506,-0.476,-0.589,-0.162,0.287,-0.573,-0.78,-0.65
TGAATGAGGTTAAAGATCAGGGAGCGTGGCGTCG,2.85,2.34,-0.379,1.14,0.0684,4.39,5.63,5.88,5.47,6.49
CCGACTGGGGCAGAAAGGTTACTATACCATCCGG,-0.369,-0.0108,-0.29,0.722,-1.04,1.5,1.63,2.14,0.485,1.52
GGATCGAGGGCAAAGTTGATAGCATCTGTCGACG,1.65,1.21,-0.00761,0.937,-0.138,4.37,7.25,7.18,5.86,8.27
GCTTACGGGTCAAAGGTGATAGCATGAATAGAAT,6.24,4.59,0.0435,4.64,0.353,6.57,10.2,8.54,7.83,9.26
GATACAGGGGCAGCTAGAGGCCAGAGTATGGAAA,0.0694,0.017,-0.177,0.453,-0.405,0.26,0.483,0.296,-0.0735,-0.078
TCTGCTAGGTCACCGATGGTCAGCTAATCTGCTA,3.75,3.3,-0.47,2.07,-0.343,3.82,3.64,4.04,2.09,3.11
GCTATCAGTTGAAAGGGCAACCGAATGATTCTCG,0.0237,0.591,0.000257,0.46,-0.626,1.99,1.65,2.77,1.35,2.69
GCGACTGGGGCATCAGCAGGTTACCAGAACTTAA,-0.204,-0.156,-0.341,0.413,-1.13,1.04,0.791,0.667,-0.35,0.126
CCTGCTAGGTCAGTGGTCAGCTAAAGCAGCTCGC,0.953,0.472,-0.482,0.299,-0.638,1.39,1.53,2.58,0.178,1.59
CGTCAAAGTTTAACTAAGGTAACGTAAAGCACGC,1.47,2.68,0.251,0.825,0.249,1.15,0.797,1.22,0.174,0.65
TCTGCTAGGTCAGTTGGTCAGCTGACGAGCTGCC,0.985,0.585,-0.512,0.147,0.278,1.34,0.32,1.68,1.08,0.992
TCAGACAGGTGACGGTAACTCAGGTACGCAGTCG,-0.0449,0.58,-0.354,0.0924,-0.599,0.857,0.69,1.72,3.16,2.51
ATCTCTAGGTAACCATGTTCAGTGAATGCCGAAC,0.171,0.321,0.00917,0.435,0.529,0.518,0.664,0.662,0.044,0.484
AGAATGAGGTTAAGATCATGGAAACAGAATACAT,2.01,1.71,-0.0716,1.88,-0.112,3.44,2.5,2.38,0.804,1.82
CAGCCTAGGTCAGGGCCTGTATAGGAGGAACGTT,1.48,0.732,-0.667,0.189,-0.753,1.95,0.752,0.931,-0.43,0.141
CCTAGTTGGTCAGGAGGTCACACTCCGGATATGA,3.59,3.48,2.22,3.31,0.86,3.98,3.28,4.03,1.65,3.38
ATATGCAGGTTAGCTGGGGTCATTCAGACTAGGC,4.95,5.96,3.01,4.92,0.363,4.7,2.52,3.4,0.768,2.26
CGAACTAGGTAAGAACAGGACAGTGAAGGATGAT,-0.196,-0.204,-0.208,-0.602,-0.626,0.502,0.928,0.462,0.267,0.273
GGAACGAGGGCAAGTTGATAGCTGAGTTTGATGG,0.775,0.137,-0.459,0.185,-0.455,1.59,0.992,1.03,0.138,0.467
GCTCCGAGGACAAGGTCAGAGCTTTGTCCGTAGA,1.79,1.33,-0.653,1.05,-1.37,2.23,0.168,1.15,-0.379,0.299
TCTCGGAGGACACGAAAGGTCAGAGGTCGACATC,3.84,4.45,3.58,4.14,0.107,4.5,3.27,4.29,3.24,3.74
GATGCTAGGTCAGGTTGGTCAGCTAACGGGTACG,1.5,1.03,-0.12,0.742,0.041,1.66,0.776,0.805,-0.511,0.0836
CCTAGCAGGCCAATCTGGATCACTCAAGGCTTGA,-0.3,-0.327,-0.53,-0.467,-0.696,-0.131,0.141,-0.529,-0.702,-0.514
TCTATTAGTTGAAGGGCAAACGACGAGTCCGTTT,0.768,1.24,0.6,1.3,0.637,1.43,0.285,2.43,3.63,2.94
